Bioassay records deposited in PubChem BioAssay by National Center for Advancing Translational Sciences (NCATS).
A selection: hits, their analogues and other compounds. The true share with any hit is near 6.6%.
KB-V1 cytotox: kills drug-selected multidrug resistant KB-V1 cells | KB-V1 MDR cells viability, CellTiter-Glo, 72 h | Potency, µM (top dose mostly 46.1 µM), most hits filed as cytotoxic | 3.4% of 400,000 active | AID 1347076; note: % is set by controls: 0 for no effect and ±100 for the full control effect; nearly all actives have a fitted effect of over 60% in size
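Luminescent ATP read-out (CellTiter-Glo, 10 min) measures survival of drug-selected KB-V1 MDR cells after 72 h, 37 degrees C compound exposure. Medium: phenol-red-free DMEM, 10% FBS. Values from fitted concentration-response curves.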
KB-3-1 tox: kills parental KB-3-1 adenocarcinoma cells; KB-3-1 viability, CellTiter-Glo ATP luminescence, 72 h; Potency, µM (titrated, usually from 46.1 µM), hits mostly cytotoxic; 1.4% of 400,000 active; note: % is set by controls: 0 for no effect and ±100 for the full control effect; nearly all actives have a fitted effect of over 60% in size
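Viability of parental KB-3-1 cells, measured by CellTiter-Glo luminescence, followed a 72 h incubation at 37 °C with pinned compounds in phenol-red-free DMEM containing 10% FBS.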
SW480 rerep: DNA re-replication induction in SW480 cells; SW480 DNA re-replication, Hoechst DNA content imaging, 48 h; AID 624297; Potency, µM (highest dose often 46.1 µM), for the others: top-dose re-replication activation, actives largely listed as activators; 1.8% of 340,000 active; note: % of control where 0% means no effect; nearly all actives have a fitted effect of over 55% in size
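Compounds, transferred as 23 nL by pin tool, were incubated with cells for 48 hr; DNA content per nucleus was then quantified by Hoechst staining and fluorescence plate imaging.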
PTAP TSG101 blk: blocks PTAP/TSG101 interaction to inhibit HIV-1 budding; Q99816; Fluorescence polarization, FITC-PTAP peptide / Tsg101 binding; Potency, µM (top dose mostly 115 µM), for inactives: at the highest dose activity change, negative = inhibition, actives largely listed as inhibitors; 340,000 tested, under 10 active; AID 493005; active = well fitted inhibition curve with a large enough effect in the main read-out, with a control signal flat, not every such curve was filed as active; inconclusive = small, poorly fitted or top-dose-only effect, or effect the other way, or a change in a side signal; inactive = no such curve, though single readings can be large or run the other way; note: % of control where 0% means no effect
Target sequence (Q99816 whole entry, looked up): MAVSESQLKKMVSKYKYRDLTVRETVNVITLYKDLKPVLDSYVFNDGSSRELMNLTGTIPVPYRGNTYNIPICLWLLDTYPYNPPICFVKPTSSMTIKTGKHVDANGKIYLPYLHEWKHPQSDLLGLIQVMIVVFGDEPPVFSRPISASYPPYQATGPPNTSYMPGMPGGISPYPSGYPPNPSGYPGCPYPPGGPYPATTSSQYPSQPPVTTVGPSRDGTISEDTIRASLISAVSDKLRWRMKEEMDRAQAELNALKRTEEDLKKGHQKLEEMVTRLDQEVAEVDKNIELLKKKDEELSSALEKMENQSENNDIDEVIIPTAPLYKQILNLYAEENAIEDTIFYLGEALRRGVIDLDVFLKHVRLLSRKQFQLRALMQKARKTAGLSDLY
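FP read-out: FITC-PTAP peptide, 50 nM final, binding Tsg101 binding domain, 10 uM final; 20 min, r.t.; 10 mM HEPES pH 7.5, 0.15 M NaCl, 0.01% Tween 20, 3 mM EDTA, 0.1 mM TCEP.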
MCF10A rereplic: DNA re-replication induction in MCF 10a cells | MCF 10A DNA re-replication, Hoechst nuclear intensity, 48 h | Potency, µM (top dose mostly 46.1 µM), without a hit: at the top dose activity, positive = re-replication, actives largely listed as activators | 2.9% of 350,000 active | AID 624296; note: % of control where 0% means no effect; nearly all actives have a fitted effect of over 50% in size
RGS4 inhibitor: inhibitors of human regulator of G protein signaling 4. P49798. Transcreener GDP fluorescence polarization, RGS4-accelerated GTP hydrolysis. Potency, µM (highest dose often 114 µM), inactives show at the top dose activity change, negative = inhibition, usual class: inhibitors. 0.039% of 390,000 active; note: % is set by controls: 0 for no effect and ±100 for the full control effect; nearly all actives have a fitted effect of over 75% in size
Target sequence (P49798 whole entry, looked up): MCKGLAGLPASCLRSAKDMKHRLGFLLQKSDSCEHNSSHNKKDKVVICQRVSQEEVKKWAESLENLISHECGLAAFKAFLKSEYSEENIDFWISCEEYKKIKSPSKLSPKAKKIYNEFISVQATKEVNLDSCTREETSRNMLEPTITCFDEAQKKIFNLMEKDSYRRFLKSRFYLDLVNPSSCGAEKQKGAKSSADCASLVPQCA
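MLSMR compounds (23 nl, pin-transferred) preincubated 10 min at room temperature with a 500nM (2x) first reagent, then RGS4 at 900nM (2x) plus Transcreener GDP mix added; fluorescence polarization (620/688 nm) read before and after 90 min at 30 °C.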
Numbers without * were called inactive; i = inactive; ? = inconclusive; nt = no result shown; [ ] = dose if it differs, or a comment. Unless noted, calls come from the whole dose curve; as a rule, active = well fitted curve in the direction sought with a large enough effect; inconclusive = small, poorly fitted or top-dose-only effect, or another doubt; inactive = no such curve, though single readings can be large; an effect the other way counts as inactive or inconclusive. Potency is the fitted concentration of half-maximal effect.

SMILES | KB-V1 cytotox | KB-3-1 tox | SW480 rerep | PTAP TSG101 blk | MCF10A rereplic | RGS4 inhibitor
O=C(NCC1CCCO1)C(c1cccs1)N(C(=O)c1ccc(-c2ccccc2)[nH]1)C1CCCC1 (stereo unspecified) | ? | i | 13% | 2% | 12% | -4%
Cc1cc(C)cc(Nc2cc(C)nc3nc(-c4ccco4)nn23)c1 | i | i | nt | nt | nt | -10%
CC1CN(S(=O)(=O)c2cccc3nsnc23)CC(C)O1 (stereo unspecified) | i | ? | 21% | 1% | 18µM* | 20%
[O-][n+]1ccccc1/C=C/c1ccccc1 | i | i | -8% | -1% | 3% | -9%
COc1ccc(N(C(=O)COc2ccccc2OC)S(=O)(=O)c2ccc(Cl)cc2)cc1 | i | i | nt | nt | nt | -2%
CCSc1nnnn1-c1ccccc1 | i | i | 0%[9.22 µM] | -7% | -3% | 10%
COC(=O)c1ccc(COc2ccc(C)cc2[N+](=O)[O-])o1 | i | i | -9% | -2% | 1.8µM* | -2%
Cc1ccc2nc(-c3ccc(NC(=O)C4CCCO4)cc3)[nH]c2c1 (stereo unspecified) | 9.2µM* | i | -6% | -6% | 3% | -20%
COc1ccc(CCN2C(=O)c3[nH]nc(-c4ccccc4O)c3C2c2cccc(OC)c2)cc1 (stereo unspecified) | nt | nt | nt | nt | nt | -6%
O=C(NCCc1csc(-c2cccnc2)n1)c1ccc(Cl)cc1 | i | i | ? | -2% | 12µM* | -12%
CCOC(=O)c1c(NC(=O)C2CCCO2)sc2c1CCC2 (stereo unspecified) | i | i | 2% | -8% | ? | -35%
COc1ccc(OC)c2c(/C=C/c3ccc(N(C)C)cc3)ccnc12 | i | i | nt | nt | nt | nt
CC1=C(C(=O)Nc2nc3ccccc3s2)C(c2ccco2)C(C#N)=C(SCC(=O)NC2CCCCC2)N1 (stereo unspecified) | i | i | 18µM* | -1% | 15µM* | 5%
COc1ccc(C2Nc3ccccc3C(=O)N2c2ccccc2F)cc1COc1ccc(NC(C)=O)cc1 (stereo unspecified) | i | i | nt | nt | nt | 15%
O=C(Nc1ccc2c(c1)N(C1CCCC1)C(=O)c1ccccc1S2)c1cccc(F)c1 | ? | ? | nt | nt | nt | 14%
CCNc1nc(Oc2ccc(C#N)cc2)cc(C(F)(F)F)n1 | 3.3µM* | 18µM* | 9% | -1% | -14% | -24%
O=S(=O)(Nc1ccc(O)c(Sc2nc3ccccc3s2)c1)c1ccc(F)cc1 | i | i | -2% | -8% | ? | -17%
CCCCCC1CCC(c2ccc(/C(N)=N/O)cc2)CC1 (stereo unspecified) | i | i | 2.3µM* | -4% | ? | 18%
N#Cc1cc2c(=O)n3ccccc3nc2n(CCCN2CCOCC2)c1=O | i | i | ? | -10% | 23µM* | 0%
COc1ccccc1C1NC(c2ccc3c(c2)OCO3)=CC(c2cc(Br)ccc2O)N1 (stereo unspecified) | i | i | nt | nt | nt | -23%
CC(=O)Nc1ccc(N=Cc2nc(-c3ccc(C)cc3)oc2O)cc1 | i | i | -1% | -8% | 1% | -37%
O=C(CSc1ccccc1C(=O)NCc1ccccc1)NC12CC3CC(CC(C3)C1)C2 | 5.8µM* | ? | ? | 1% | ? | -38%
CCOC(=O)c1ccc(-n2ccnc2)c(NC(=O)c2ccc(C(C)(C)C)cc2)c1 | i | i | 13µM* | 0% | ? | -22%
OC(COCC(F)(F)C(F)(F)C(F)(F)C(F)F)Cn1c2ccc(Cl)cc2c2cc(Cl)ccc21 (stereo unspecified) | 18µM* | ? | ? | -1% | 18% | -12%
CN(Cc1ccccc1)c1nc2c(c(=O)n(C)c(=O)n2C)n1CCCc1ccccc1 | i | i | -2% | -3% | 26µM* | -20%
SMILES | KB-V1 cytotox | KB-3-1 tox | SW480 rerep | PTAP TSG101 blk | MCF10A rereplic | RGS4 inhibitor
Cc1nn(Cc2ccccc2Cl)c(Cl)c1/C=C/C(=O)OCC(=O)NC(N)=O | i | i | 4% | -3% | 4% | 6%
O=c1nc(Nc2ccccc2)oc2ccccc12 | ? | i | 2% | -1% | 0% | -3%
CCN(CC(=O)NCc1cccs1)C(=O)CCCOc1ccc(C(C)(C)C)cc1 | 21µM* | ? | -1% | 2% | 16% | -7%
N#C/C(=C1/CCCCCN1)c1nc2ccccc2[nH]1 | i | i | 3% | -5% | 26% | -7%
CCc1nc(N)nc(N)c1-c1ccc(N(C)Cc2ccccc2)c([N+](=O)[O-])c1 | 1.8µM* | 4.1µM* | 22% | 0% | 14% | 16%
CCCc1nc2ccccc2c(=O)n1/N=C/c1c(C)[nH]n(-c2ccc(C)cc2)c1=O | 16µM* | 8.2µM* | ? | -4% | 11% | ?
O=C(CSc1nc2ccsc2c(=O)n1Cc1ccccc1Cl)NCc1ccc(F)cc1 | i | i | nt | nt | nt | -12%
O=c1nc(Nc2cccc(Cl)c2)oc2cc(Cl)oc(=O)c12 | ? | i | 18% | -1% | 16µM* | -30%
Cc1ccc(C(=O)OCC(=O)N(Cc2ccccc2)C(C)C)cc1C | 21µM* | i | 2% | -3% | -2% | -1%
Cc1cccc(C)c1NS(=O)(=O)c1ccc(-c2cnc(C3CC3)o2)cc1 | 0.73µM* | 0.023µM* | ? | -3% | ? | -2%
CCCCCCOc1ccc(NC(=O)CC2C(=O)N(CC)C(=S)N2Cc2ccco2)cc1 (stereo unspecified) | i | ? | ? | 0% | 18µM* | -9%
Cc1ccccc1N1CC(c2nc3ccccc3n2Cc2ccc(Br)cc2)CC1=O (stereo unspecified) | i | ? | nt | nt | nt | -24%
O=C(NC1CCCCC1)C(c1cccnc1)N(C(=O)CCl)c1ccc(F)cc1 (stereo unspecified) | 16µM* | i | 2.1µM* | -4% | 18µM* | 4%
COc1ccc(-c2c(-c3cc(OC)cc(OC)c3)n(C)c3ccc(-c4ccc5[nH]ccc5c4)cc23)cc1 | i | 23µM* | -1% | -8% | ? | 5%
Cc1cc(C(=O)CSc2nnc(-c3ccc(F)cc3)o2)c(C)n1CC1CCCO1 (stereo unspecified) | ? | i | -7% | -1% | 2% | -53%
COC(=O)c1sc2cccc(F)c2c1S(=O)(=O)NCc1ccc(F)cc1 | i | i | nt | nt | nt | -1%
COc1cc2c(cc1OC)C(CC(=O)O)N(C(=O)Nc1cc(OC)c(OC)c(OC)c1)CC2 (stereo unspecified) | nt | nt | nt | nt | nt | 6%
O=C(NCC(c1ccc2c(c1)OCO2)N1CCN(c2ccccc2F)CC1)c1ccccc1F (stereo unspecified) | i | i | nt | nt | nt | -32%
Cc1ccc(C(=O)/C=C/c2ccccc2)o1 | ? | ? | 5% | -8% | ? | ?
Cn1c(-c2ccc3ccccc3n2)nc2cnccc21 | 10µM* | i | -2% | 1% | 4% | -19%
